DT40 TDP1 CPT = qHTS for Inhibitors of human tyrosyl-DNA phosphodiesterase 1 (TDP1): qHTS in cells in presence of CPT; chicken DT40 Tdp1-/-;hTDP1 cells + 20 nM CPT, ATP luminescence, 48 h; AID 686979, 2013; Potency, µM (highest dose often 46.2 µM), hits mostly inhibitors; 420,000 compounds, 12% hits; note: nearly all actives have a fitted effect of over 55% in size
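Chicken DT40 Tdp1-/- cells complemented with human TDP1, 400 cells/well, exposed to compounds plus 20 nM camptothecin for at least 48 h at 37 C; viability read as ATP content by CellTiter-Glo luminescence.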
HT1080NT lethal = qHTS for induction of synthetic lethality in tumor cells producing 2HG: qHTS for the HT-1080-NT fibrosarcoma cell line; HT-1080-NT fibrosarcoma viability, CellTiter-Glo ATP luminescence, 48 h; Potency, µM (series often up to 46.1 µM), actives largely listed as cytotoxic; 360,000 compounds, 1.6% hits; AID 686970, 2013;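 note: NT is the 2HG producing partner of a matched IDH1 knockdown line; nearly all actives have a fitted effect of over 55% in size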
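750 cells/well, RPMI + 5% FBS; 2 h settle, compound pin-transfer, 48 h at 37 degrees C. CellTiter-Glo 10 min RT, luminescence. Normalized to DMSO and media-only wells.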
TDP1 cell noCPT = qHTS for Inhibitors of human tyrosyl-DNA phosphodiesterase 1 (TDP1): qHTS in cells in absence of CPT | DT40 Tdp1-/- hTDP1 cells, no CPT, ATP luminescence, 48 h | Potency, µM (titrated, usually from 46.2 µM), usual class: inhibitors | 420,000 compounds, 15% hits; note: nearly all actives have a fitted effect of over 55% in size
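Readout: luminescence from CellTiter-Glo after 30 min in the dark at RT. Cells: DT40 Tdp1-/- with stable hTDP1, 400/well. Exposure: compounds alone, ≥48 hr, 37 °C.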
IL1B secr inh = qHTS for Inhibitors of Inflammasome Signaling: IL-1-beta AlphaLISA Primary Screen | THP-1 LPS/ATP IL-1B secretion, AlphaLISA, 16 h; stronger effect = lower value | activity change, % at 57.5 µM | 360,000 compounds, 4.7% hits; in the data active = activity change below about -50%; inconclusive = mostly about -30% to -49%
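Secreted IL-1B measured by AlphaLISA bead assay after 16 h compound exposure of THP-1 cells; compounds (final up to 57.5 uM) added 1 h before LPS (250 ng/mL) and ATP (1.25 mM) stimulation; lower signal means less secretion.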
HT1080 IDH1KD tx = qHTS for induction of synthetic lethality in tumor cells producing 2HG: qHTS for the HT-1080-IDH1KD cell line; HT-1080 IDH1 knockdown viability, ATP luminescence, 48 h; Potency, µM (highest dose often 46.1 µM), actives largely listed as cytotoxic; 360,000 compounds, 2% hits; AID 686971, 2013
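HT-1080-IDH1KD cells (IDH1 knocked down), 750/well in RPMI with 5% FBS, treated with compound 48 h at 37 degrees C. Viability by CellTiter-Glo luminescence, normalised to DMSO and no-cell wells; concentration-response curves classed.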
Of the large screens only hits and unclear results are named; the others gave an inactive call. A selection: hits, their analogues and other compounds. The true share with any hit is near 19%. Unless noted, calls come from the whole dose curve; as a rule, active = well fitted curve in the direction sought with a large enough effect; inconclusive = small, poorly fitted or top-dose-only effect, or another doubt; inactive = no such curve, though single readings can be large; an effect the other way counts as inactive or inconclusive.

CN(C)C(=O)CCc1ccc2c3c([nH]c2c1)[C@]1(C)[C@@H](C(=O)N2CCCCC2)C[C@H](CC(=O)NCC24CC5CC(CC(C5)C2)C4)C(=O)N1CC3	DT40 TDP1 CPT 9.2µM, TDP1 cell noCPT 13µM, IL1B secr inh inconclusive
COc1ccc(Cn2nnnc2C(CC(C)C)N2CCN(c3ccccc3)CC2)cc1 (centres undefined)	DT40 TDP1 CPT 18µM, TDP1 cell noCPT 15µM
CCCOc1ccc(C(=O)CCC(=O)NNC(=O)c2cccs2)cc1	none
O=C(Nc1ccc(S(=O)(=O)NCCc2ccccc2)cc1)c1ccncc1	DT40 TDP1 CPT 18µM, TDP1 cell noCPT inconclusive
Cc1ccc2[nH]c(=O)c(CN(Cc3ccccc3Cl)C(=O)N3CCOCC3)cc2c1	DT40 TDP1 CPT inconclusive, TDP1 cell noCPT 20.6µM, IL1B secr inh inconclusive
CCOC(=O)c1ccc(NC(=O)C2CCCO2)cc1 (centres undefined)	IL1B secr inh inconclusive
O=C(NCCc1c[nH]c2ccccc12)C(=O)NCC1OCCN1S(=O)(=O)c1ccc(F)cc1 (centres undefined)	DT40 TDP1 CPT inconclusive, TDP1 cell noCPT inconclusive
COc1ccccc1N1C(=O)C=C(Sc2nc(C)cc(C)n2)C1=O	DT40 TDP1 CPT 1.2µM, TDP1 cell noCPT 2.3µM
CN1CCN(c2ccc(NC(=O)c3ccc(C#N)cc3F)cc2Cl)CC1	TDP1 cell noCPT inconclusive
Cc1ccccc1C(C(=O)NCc1ccco1)N(CC1CCCO1)C(=O)Cn1nnc2ccccc21 (centres undefined)	DT40 TDP1 CPT inconclusive
O=C(NCc1ccco1)c1cc([N+](=O)[O-])ccc1N1CCCCC1	DT40 TDP1 CPT 16µM, TDP1 cell noCPT inconclusive
CCc1nc2ccc(C(=O)Nc3cccc(OCC(=O)N(C)C)c3)cn2c1N(CC)CCN(C)C	none
COc1cc(/C=C(/NC(C)=O)C(=O)O)cc(Cl)c1OCc1ccc(Br)cc1	none
COc1ccc(C(=O)C/C(=C\C(=O)c2ccc(C)cc2)c2ccccc2)cc1	DT40 TDP1 CPT 18µM, HT1080NT lethal inconclusive, TDP1 cell noCPT 23µM
O=C(Nc1ccccc1N1CCOCC1)c1ccc([N+](=O)[O-])cc1	none
CC(NS(=O)(=O)c1ccc2c(c1)CCN2C(=O)CCCC(=O)O)c1ccccc1 (centres undefined)	none (no result: HT1080NT lethal, IL1B secr inh, HT1080 IDH1KD tx)
Cc1ccc(CN2CCSc3ccc(C(=O)NCCCN4CCOCC4)cc32)cc1	DT40 TDP1 CPT 21µM, TDP1 cell noCPT inconclusive, IL1B secr inh -51, HT1080 IDH1KD tx inconclusive
COc1ccc(Nc2nc(Nc3ccc(OC)cc3OC)nc(N3CCOCC3)n2)c(OC)c1	DT40 TDP1 CPT 15µM, TDP1 cell noCPT 13µM (no result: HT1080NT lethal, IL1B secr inh, HT1080 IDH1KD tx)
CC(=O)NCCNc1ncnc2ccc(-c3ccc4c(c3)OCO4)cc12	DT40 TDP1 CPT 16.4µM, TDP1 cell noCPT inconclusive (no result: HT1080NT lethal, IL1B secr inh, HT1080 IDH1KD tx)
COc1cc(-c2nnc(-c3ccc(S(=O)(=O)c4ccccc4)cc3)o2)cc(OC)c1OC	DT40 TDP1 CPT 12µM, TDP1 cell noCPT 12µM
CCCc1cc(=O)[nH]c(SCC(=O)Nc2nc(-c3ccccc3)cs2)n1	DT40 TDP1 CPT inconclusive, TDP1 cell noCPT inconclusive
FC(F)(F)c1ccccc1NC(=S)NC1CCN(Cc2ccccc2)CC1	DT40 TDP1 CPT inconclusive
O=C(Nc1cc(S(=O)(=O)N2CCOCC2)ccc1Cl)c1cc2ccccc2o1	DT40 TDP1 CPT inconclusive, TDP1 cell noCPT inconclusive, IL1B secr inh -75
Cn1c(SCc2ccc(Br)cc2)nc2c([nH]c3ccccc32)c1=O	none (no result: HT1080NT lethal, IL1B secr inh, HT1080 IDH1KD tx)
Cc1ccc(S(=O)(=O)N2CCCC2CNC(=O)C(=O)Nc2ccc(F)cc2F)cc1 (centres undefined)	DT40 TDP1 CPT 23µM, TDP1 cell noCPT 15µM
COc1ccc(CCNC(=O)CSc2nn(-c3ccccc3)c(=S)s2)cc1OC	DT40 TDP1 CPT inconclusive, TDP1 cell noCPT inconclusive
COc1ccc(-c2nnc(SCC(=O)Nc3ccc(C)c(C)c3)s2)cc1	TDP1 cell noCPT inconclusive (no result: HT1080NT lethal, IL1B secr inh, HT1080 IDH1KD tx)
CCOC(=O)c1sc(NC(=O)c2ccc3nc[nH]c3c2)nc1C	DT40 TDP1 CPT inconclusive, TDP1 cell noCPT 8.2µM, HT1080 IDH1KD tx inconclusive
Cn1nccc1C(=O)Nc1ccc(S(=O)(=O)N2CCCC2)cc1	none
O=C(NCc1ccccc1)c1c2c(nc3ccccc13)C(=O)N(C1CCCCC1)C2	DT40 TDP1 CPT 16µM, TDP1 cell noCPT 18µM (no result: HT1080NT lethal, IL1B secr inh, HT1080 IDH1KD tx)
COC(=O)c1ccccc1NC(=O)CN(C)S(=O)(=O)c1cc(C)ccc1OC	TDP1 cell noCPT inconclusive
Cc1ccc(OCC(=O)Nc2ccc(CN3CCCCC3)cc2)c(C)c1	TDP1 cell noCPT inconclusive, HT1080 IDH1KD tx inconclusive
COc1ccccc1NC(=O)c1c(C)cc(C)nc1SCC(=O)c1ccc(Cl)cc1	none (no result: HT1080NT lethal, IL1B secr inh, HT1080 IDH1KD tx)
COc1ccc(-c2cn(Cc3ccc(C(=O)c4ccccc4)cc3)nn2)cc1	DT40 TDP1 CPT 2.1µM, HT1080NT lethal inconclusive, TDP1 cell noCPT 7.3µM, HT1080 IDH1KD tx inconclusive
CN(C)S(=O)(=O)c1ccc2c(c1)C(CC(=O)O)NC2=O (centres undefined)	none
COc1ccc(C(c2nnnn2Cc2ccc(F)cc2)N2CCN(c3ccccc3)CC2)cc1 (centres undefined)	DT40 TDP1 CPT inconclusive, TDP1 cell noCPT inconclusive
COc1ccc(-n2c(SCC(=O)NCC3CCCO3)nc3n[nH]c(C)c3c2=N)cc1 (centres undefined)	DT40 TDP1 CPT inconclusive, TDP1 cell noCPT 18.4µM, IL1B secr inh -56.4
Cc1ccc(NC(=O)c2cnn(-c3ccccc3)c2C)cc1	TDP1 cell noCPT inconclusive, IL1B secr inh inconclusive
COc1cc(/C=C2\SC(=O)NC2=O)ccc1OCC(=O)N1CCOCC1	none
Nc1nonc1-c1nc2ccccc2n1CC(=O)N1CCN(c2ccc(F)cc2)CC1	DT40 TDP1 CPT inconclusive, TDP1 cell noCPT 13µM
Cc1cccc2cc(CN(CCCO)C(=O)Nc3cccc(Cl)c3)c(=O)[nH]c12	DT40 TDP1 CPT 23µM, TDP1 cell noCPT 21µM
O=C(Cc1coc2cc(O)ccc12)N1CCN(S(=O)(=O)c2ccc(Br)cc2)CC1	DT40 TDP1 CPT inconclusive, TDP1 cell noCPT 23.1µM, IL1B secr inh inconclusive
COc1cc(SC)ccc1C(=O)OCC(=O)N1CCN(C(C)=O)CC1	none
O=C(NCCCc1ccccn1)C1CCC(=O)N(Cc2cccc(F)c2)C1 (centres undefined)	none
CCSc1nc(C)cc(Oc2ccc(=O)n(C)n2)n1	none

High-throughput results deposited in PubChem by National Center for Advancing Translational Sciences (NCATS).
